High-throughput results as filed in PubChem.
RORgamma inh – blocks mouse ROR gamma transcriptional activity | 5.4% of 310,000 active | AID 2551 | Drosophila S2 Gal4-RORgamma UAS-luciferase reporter, 20 h | P51450 | Potency, µM (highest dose often 53.6 µM), inactives show top-dose activity change, negative = inhibition, most hits filed as inhibitors; note: potency is the fitted concentration of half-maximal effect; nearly all actives have a fitted effect of over 60% in size
Target sequence (P51450 whole entry, looked up, the tested form may be a part): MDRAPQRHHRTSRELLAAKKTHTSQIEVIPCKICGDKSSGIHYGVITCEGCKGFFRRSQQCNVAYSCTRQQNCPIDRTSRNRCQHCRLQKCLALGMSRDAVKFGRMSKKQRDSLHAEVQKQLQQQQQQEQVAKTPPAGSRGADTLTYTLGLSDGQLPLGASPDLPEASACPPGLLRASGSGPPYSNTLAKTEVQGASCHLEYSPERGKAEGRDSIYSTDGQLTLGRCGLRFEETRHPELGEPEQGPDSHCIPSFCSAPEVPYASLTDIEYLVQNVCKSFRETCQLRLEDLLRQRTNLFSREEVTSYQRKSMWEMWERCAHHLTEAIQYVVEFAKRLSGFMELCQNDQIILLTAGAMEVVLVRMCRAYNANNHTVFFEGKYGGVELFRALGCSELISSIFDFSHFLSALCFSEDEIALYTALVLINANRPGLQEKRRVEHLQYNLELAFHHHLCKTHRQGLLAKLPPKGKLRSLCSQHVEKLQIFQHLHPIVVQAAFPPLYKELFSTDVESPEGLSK
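In this cell-based reporter format, copper sulfate (700 uM final) drives Gal4–ROR gamma fusion expression from a metallothionein promoter in Drosophila Schneider cells; compounds preincubated 1 hr, reporter read after 20 hr at ambient temperature.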
DT40 TDP1 CPT – growth inhibition of DT40 Tdp1-/-;hTDP1 cells with camptothecin (screen for TDP1 inhibitors) | 12% of 420,000 active | AID 686979 | Potency, µM (top dose mostly 46.2 µM), for inactives: at the highest dose activity change, negative = growth inhibition, actives largely listed as inhibitors | chicken DT40 Tdp1-/-;hTDP1 cells + 20 nM CPT, ATP luminescence, 48 h; note: potency is the fitted concentration of half-maximal effect; nearly all actives have a fitted effect of over 55% in size
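Cell growth measured by CellTiter-Glo luminescence after a minimum 48 h, 37 C compound exposure with 20 nM CPT in Tdp1-knockout DT40 cells stably expressing hTDP1, seeded 400/well; qHTS titration format.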
ELG1 repair inh – blocks ELG1-dependent DNA repair in HEK293T cells; HEK293T ELG1-luciferase reporter, luminescence, 16 h; DNA damage induced by 5-fluorouridine; Potency, µM (top dose mostly 46.1 µM), inactives show at the top dose activity change, negative = inhibition, hits mostly inhibitors; 2.3% of 330,000 active; AID 504467; note: potency is the fitted concentration of half-maximal effect; nearly all actives have a fitted effect of over 55% in size
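Overnight (16 hr) co-exposure of 2,000 cells/well to 5-fluorouridine and compound at 37 °C preceded detection. Luciferase was quantified via ONE-Glo luminescence; loss of signal denotes inhibition.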
VP16 counter – counter-screen for ROR gamma inhibitors: Gal4-VP16 reporter; AID 2546; Potency, µM (series often up to 53.6 µM), without a hit: at the highest dose activity, negative = inhibition, hits mostly inhibitors; Drosophila S2 Gal4-VP16 UAS-luciferase, luminescence, 20 h; 3.5% of 310,000 active;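 note: Gal4-VP16 expression switched on by copper sulfate through the metallothionein promoter; potency is the fitted concentration of half-maximal effect; nearly all actives have a fitted effect of over 50% in size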
TDP1 cell noCPT – qHTS for Inhibitors of human tyrosyl-DNA phosphodiesterase 1 (TDP1): qHTS in cells in absence of CPT; DT40 Tdp1-/- hTDP1 cells, no CPT, ATP luminescence, 48 h; Potency, µM (series often up to 46.2 µM), for the others: at the top dose activity change, negative = growth inhibition, usual class: inhibitors; 15% of 420,000 active; note: potency is the fitted concentration of half-maximal effect; nearly all actives have a fitted effect of over 55% in size
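Chicken DT40 Tdp1-/- cells complemented with human TDP1, screened without camptothecin (DMSO vehicle only), 400 cells/well. Compounds pin-transferred, cells incubated at 37 °C for at least 48 hr. Growth read as ATP-dependent luminescence (CellTiter-Glo, 30 min at RT).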
IL-1B inflam inh – blocks inflammasome-driven IL-1 beta release. THP-1 LPS/ATP IL-1B secretion, AlphaLISA, 16 h; active compounds read low. activity change, % at 57.5 µM. 4.7% of 360,000 active; in the data active = activity change below about -50%; inconclusive = mostly about -30% to -49%
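THP-1 cells pretreated 1 hr with compounds (up to 57.5 uM final), then stimulated with LPS (250 ng/mL final) plus ATP (1.25 mM final); secreted IL-1B measured by AlphaLISA after 16 hr, decreased signal indicating inhibition.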
* hit, by the source's call; i = inactive; ? = inconclusive; nt = not tested or not shown; [ ] = remark or other dose. This is a sample that favours compounds with a hit; in the whole collection about 21% have one here. Unless noted, calls come from the whole dose curve; as a rule, active = well fitted curve in the direction sought with a large enough effect; inconclusive = small, poorly fitted or top-dose-only effect, or another doubt; inactive = no such curve, though single readings can be large; an effect the other way counts as inactive or inconclusive. % is set by controls: 0 for no effect and ±100 for the full control effect.

SMILES	RORgamma inh	DT40 TDP1 CPT	ELG1 repair inh	VP16 counter	TDP1 cell noCPT	IL-1B inflam inh
CCc1ccc(S(=O)(=O)ON2C(=O)c3ccccc3C2=O)cc1	13.8%	7.31µM*	?	-5.7%	11.6µM*	-28.0
COc1cccc(-n2cc(C(=O)NCc3ccc(C)cc3)c3ccccc3c2=O)c1	nt	14.6µM*	nt	nt	?	nt
COc1cc2c(cc1OC)C1O[C@](CCCCN3C(=O)c4ccccc4C3=O)(C2)OC2=C1C(=O)c1ccccc1C2=O	31.0%[10 µM]	nt	nt	-5.7%[10 µM]	nt	nt
CCOC(=O)[C@@H]1[C@H]2COc3cc(OC)ccc3[C@@H]2N2C(=O)N(c3ccc(C(F)(F)F)cc3)C(=O)[C@]12C	18.9%	23.1µM*	0.3%	1.1%	20.6µM*	-1.6
CCOc1ccc(NC(=O)c2ccccc2OC)cc1	7.1%	-5.9%	?	-6.8%	-20.3%	3.9
C[C@]12c3[nH]c4ccc(Cl)cc4c3CCN1C(=O)[C@@H](CC(=O)NCC13CC4CC(CC(C4)C1)C3)C[C@@H]2C(=O)N1CCOCC1	nt	10.3µM*	?	nt	13µM*	?
CC(NS(=O)(=O)c1ccccc1)C(=O)Nc1nccs1 (stereo unspecified)	-21.0%	?	?	12.9%	-9.1%	-20.1
N=c1ccn2c(n1)O[C@H]1[C@@H](CO)[C@H](O)O[C@H]12	nt	0.0366µM*	11.3%	nt	0.0058µM*	39.0
Cc1cc(C)c2cc(C=O)c(Cl)nc2c1	-3.4%	1.16µM*	6.6%	4.0%	1.03µM*	36.2
CCOC(=O)c1ccccc1NC(=O)N(C)CCc1c(C)nn(CC)c1C	nt	20.6µM*	nt	nt	16.4µM*	nt
CCOc1ccc(S(=O)(=O)NCC(c2ccc(N(C)C)cc2)N2CCCC2)cc1 (stereo unspecified)	nt	?	nt	nt	25.9µM*	nt
CCC(=O)c1ccc(N2CCN(C(=O)c3ccccc3F)CC2)c(F)c1	19.2%	10.3µM*	?	-13.9%[10 µM]	20.6µM*	0.0
Cc1cc(C)cc(OCC(O)CN2CCN(Cc3ccc4c(c3)OCO4)CC2)c1 (stereo unspecified)	24.2%	13µM*	?	-5.7%	20.6µM*	-5.1
Cc1nnc(SCC(=O)Nc2ccc(O)cc2)c2ccccc12	?	21.1%	16.5%	0.7%	-7.0%	-98.5*
O=S(=O)(c1ccc(Cl)cc1)c1nc(-c2ccccc2F)oc1NCCCN1CCOCC1	-30.0%	?	-10.1%	-1.8%	?	-73.9*
C[C@@H]1CN([C@H](C)CO)C(=O)CCCn2nncc2CO[C@@H]1CN(C)S(=O)(=O)c1ccccc1	nt	-7.7%	nt	nt	-17.5%	-15.3
O=CNc1ccc2c3c(cccc13)-c1ccccc1-2	nt	?	nt	nt	?	-25.7
CCc1sc(C(=O)NNC(=O)c2cncc(Br)c2)cc1C	nt	-9.3%	-5.3%	nt	-5.0%	12.4
CCCCN(CCCC)C(=O)c1cc2ccccc2c(=O)o1	39.7%	?	-15.7%	-10.6%	16.4µM*	6.2
CCN(C(=O)CCn1cnc2onc(-c3ccc(F)cc3)c2c1=O)c1ccc(OC)cc1	nt	16.4µM*	nt	nt	18.4µM*	nt
COc1ccc(OC)c(NC(=O)CSc2nc3ccccc3c(=O)n2CCC(=O)NC2CCCCC2)c1	nt	-6.5%	nt	nt	-5.6%	nt
CCNC(=S)N(CCc1c(C)[nH]c2ccc(Cl)cc12)Cc1cccnc1	-6.2%	?	0.4%	3.7%	?	-87.0*
CCCCc1cc(=O)oc2cc(C)c(CN3CCCC3)c(O)c12	0.3%	-29.4%	-5.3%	1.2%	?	5.6
CC(O)c1nc2ccccc2n1CCCCOc1ccccc1 (stereo unspecified)	24.4%	-23.6%	15.8%	29.3%	14.6µM*	-3.1
Cn1ncc(C#N)c1NC(=O)C1CC(c2ccc(Cl)c(Cl)c2)=NO1 (stereo unspecified)	22.9%	-31.6%	1.9%	-1.1%	-23.2%	35.6
SMILES	RORgamma inh	DT40 TDP1 CPT	ELG1 repair inh	VP16 counter	TDP1 cell noCPT	IL-1B inflam inh
Cc1ccc(-c2nc3ccc(Cl)cn3c2Cc2ccsc2)cc1	nt	?	nt	nt	?	5.1
Cc1cc(C)c(S(=O)(=O)NCCc2cc3cc(C)c(C)cc3[nH]c2=O)c(C)c1	nt	-9.9%	nt	nt	-21.6%	nt
CN(Cc1ccccc1)c1nc(-c2ccc([N+](=O)[O-])cc2)nc2ccccc12	27.5%	18.4µM*	14.5%	-17.0%	?	-24.8
COc1ccc(OC)c(C2CC(=O)NC(SC)=C2C#N)c1 (stereo unspecified)	-23.8%	-17.6%	19.6%	-2.5%	0.7%	-1.2
CSC(=NC#N)N1CCN(c2ccccc2)CC1	-31.9%	1.9%	?	?	6.4%	-10.2
Cc1ccccc1N1CCN(S(=O)(=O)c2cccs2)CC1	-11.9%	-10.5%	12.3%	0.4%	-0.9%	-54.0*
O=C1c2ccccc2C(=O)N1c1ccc(O)cc1	nt	-1.8%	nt	nt	0.6%	nt
OCCNc1ncnc2c1ncn2[C@H]1CN(Cc2ccncc2)C[C@@H](CO)O1	nt	-8.5%	nt	nt	2.2%	-89.2*
Cc1ccc(C(=O)O/N=C(\N)c2cccc([N+](=O)[O-])c2)cc1	2.4%	-29.6%	?	-12.5%	-15.4%	1.2
CC(O)(c1ccc(F)c(F)c1)c1nc(-c2cc3ccccc3o2)cs1 (stereo unspecified)	nt	?	nt	nt	14.6µM*	5.8
CC1=CC(=O)C(C(C)C)=C/C1=N/OC(=O)c1cccc([N+](=O)[O-])c1	1µM*	23.1µM*	-5.7%	?	11.6µM*	-100.6*
CC(=Nc1ccccc1)C1=C(O)C(Cc2ccccc2)NC1=O (stereo unspecified)	nt	0.0116µM*	nt	nt	0.0058µM*	23.5
COCCn1c(=O)c(-c2cc(F)cc(F)c2)nc2cnc(OCc3ccccc3)nc21	-1.0%	27.3%	nt	-10.7%	3.6%	nt
CC1CCN(c2nc(-c3ccccc3O)nc3ccccc23)CC1	1.0%	?	-6.2%	13.1%	?	25.4
C=CCSc1cc(C)nc2c(-c3ccc(Cl)cc3)c(C)nn12	20µM*	-29.3%	0.2%	?	?	-5.9
CC(C)(O)C#Cc1ccc(CN2CCN(CCc3ccccc3)C(CCO)C2)s1 (stereo unspecified)	5.5%	?	?	-9.3%	?	20.1
CCC(C)c1ccc(C2C3=C(Nc4nc(N)[nH]c(=O)c42)c2ccccc2C3=O)cc1 (stereo unspecified)	12.6µM*	4.7%	8.1%	?	?	-1.9
COC(=O)N(C)C[C@@H]1OCc2cnnn2CCCC(=O)N([C@@H](C)CO)C[C@H]1C	nt	2.9%	nt	nt	-1.8%	11.1
CC(=O)c1cccc(NC(=O)c2sc(Cl)nc2C)c1	-0.3%[1.91 µM]	-1.8%	-13.9%	-15.8%	-10.0%	-53.6*
